In all, about 5,500 compounds went through this assay and about 2,000 (36%) were called active. About 18% were inconclusive and are not listed. Cut-off read from the data, not from the text of the source: active = normalized growth mostly below about 0.91 (no sharp cut-off); inconclusive = no clear call, values can overlap the other calls; inactive = mostly above about 0.92. This is one part of the list.
Assay: chemical genetic growth profiling, strain panel (AID 1159580);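 note: tested at 20 µM; growth read once vehicle control cultures reached saturation at 30 °C; 1 = growth at the plate median or of vehicle wells; lower values mean less growth of the strain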
Settings: S. cerevisiae deletion strains, growth OD
[1] = locus YHR030C, strain SLT2, hits give low values
[2] = locus YHR079C, strain IRE1, hits give low values
[3] = locus YJL095W, strain BCK1, hits give low values
[4] = locus YJR066W, strain TOR1, hits give low values
[5] = locus YLR113W, strain HOG1, hits give low values
[6] = locus YNL183C, strain NPR1, hits give low values
[7] = locus YOR231W, strain MKK1, hits give low values
[8] = locus YPL256C, strain CLN2, hits give low values

Measured: normalized growth

COc1ccc(C2CC(c3ccccc3)=Nc3ccccc3S2)cc1OC (centres undefined)
inactive: locus YAR019C, strain CDC15, hits give low values 0.969 | locus YBL105C, strain PKC1, hits give low values 0.962 | locus YBR135W, strain CKS1, hits give low values 0.974 | locus YBR136W, strain MEC1, hits give low values 0.947 | locus YBR160W, strain CDC28, hits give low values 0.975 | locus YDL017W, strain CDC7, hits give low values 0.965 | locus YDL028C, strain MPS1, hits give low values 0.975 | locus YDL101C, strain DUN1, hits give low values 0.965 | locus YDL108W, strain KIN28, hits give low values 0.976 | locus YDL132W, strain cdc53, hits give low values 0.975 | locus YDL214C, strain PRR2, hits give low values 0.936 | locus YDR052C, strain DBF4, hits give low values 0.97 | locus YDR054C, strain cdc34, hits give low values 0.958 | locus YDR226W, strain ADK1, hits give low values 0.967 | locus YDR477W, strain SNF1, hits give low values 0.949 | locus YER123W, strain YCK3, hits give low values 0.939 | locus YER133W, strain GLC7, hits give low values 0.952 | locus YFL009W, strain cdc4, hits give low values 0.973 | locus YFL029C, strain CAK1, hits give low values 0.945 | locus YFR003C, strain YPI1, hits give low values 0.961 | locus YFR019W, strain FAB1, hits give low values 0.967 | locus YFR028C, strain CDC14, hits give low values 0.961 | locus YGR040W, strain KSS1, hits give low values 0.94 | locus YGR052W, strain FMP48, hits give low values 1.02 | locus YGR092W, strain DBF2, hits give low values 0.935 | [1] 0.887 | [2] 0.914 | locus YHR082C, strain KSP1, hits give low values 0.975 | locus YHR205W, strain SCH9, hits give low values 0.934 | locus YIL147C, strain SLN1, hits give low values 0.959 | [3] 0.941 | locus YJL128C, strain PBS2, hits give low values 0.943 | locus YJL157C, strain FAR1, hits give low values 0.968 | locus YJR016C, strain ILV3, hits give low values 0.966 | locus YJR066W, strain TOR1 (second series), hits give low values 0.901 | [4] 0.938 | locus YKL048C, strain ELM1, hits give low values 0.968 | locus YKL067W, strain YNK1, hits give low values 0.956 | locus YKL101W, strain HSL1, hits give low values 0.927 | locus YKL193C, strain SDS22, hits give low values 0.976 | locus YKL203C, strain TOR2, hits give low values 0.965 | [5] 0.889 | locus YLR133W, strain CKI1, hits give low values 0.948 | locus YLR403W, strain SFP1, hits give low values 0.929 | locus YML070W, strain DAK1, hits give low values 0.949 | locus YMR001C, strain CDC5, hits give low values 0.969 | locus YMR205C, strain PFK2 (second series), hits give low values 0.95 | locus YMR277W, strain FCP1, hits give low values 0.97 | locus YNL006W, strain LST8, hits give low values 0.988 | locus YNL020C, strain ARK1, hits give low values 0.939 | locus YNL161W, strain CBK1, hits give low values 0.962 | [6] 0.939 | locus YNL207W, strain RIO2, hits give low values 0.97 | locus YNL222W, strain SSU72, hits give low values 0.968 | locus YNL307C, strain MCK1 (second series), hits give low values 0.974 | locus YOL078W, strain AVO1, hits give low values 0.975 | locus YOL136C, strain PFK27, hits give low values 0.946 | locus YOR061W, strain CKA2, hits give low values 0.94 | locus YOR119C, strain RIO1, hits give low values 0.949 | [7] 0.918 | locus YOR329C, strain SCD5, hits give low values 0.97 | locus YPL031C, strain PHO85, hits give low values 0.932 | locus YPL153C, strain RAD53, hits give low values 0.958 | locus YPL204W, strain HRR25, hits give low values 0.948 | locus YPL209C, strain IPL1, hits give low values 0.975 | [8] 0.879 | locus YPR025C, strain CCL1, hits give low values 0.966 | locus YPR106W, strain ISR1, hits give low values 0.971 | locus YPR111W, strain DBF20, hits give low values 0.97 | strain NNK1, hits give low values 0.958 | strain TSCII, hits give low values 0.965

Cc1ncc(C[n+]2csc(CCO)c2C)c(=O)[nH]1
inactive: [1] 1.04 | [2] 1.05 | [3] 0.991 | [4] 0.984 | [5] 0.979 | [6] 0.976 | [7] 1.03 | [8] 1.05

From PubChem BioAssay AID1159580 (chemical genetic matrix, 2015)
